Laboratory results: PubChem BioAssay (NCI)
Compounds without any hit were thinned out: in the full panel of roughly 79,000, 15% have a hit. Activity calls are given as the source filed them. No stated cut-off is given here; in the data, active means growth inhibition above about 70%; inactive means the rest.

Columns and labels:
[1] = NCI Yeast Anticancer Drug Screen. Data for the rad52 strain (AID 147);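 further: 0% = growth of vehicle-treated control cultures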; details: S. cerevisiae rad52 mutant growth inhibition, hits give high values
How it was run: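 Inhibition of yeast growth, referenced to vehicle controls, was the measured output for a strain with defective DNA damage repair.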

[2] = NCI Yeast Anticancer Drug Screen. Data for the wt1 strain (AID 149);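 further: 0% = growth of vehicle-treated wt1 cultures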; details: S. cerevisiae wt1 strain (SPY 50644) growth inhibition, hits give high values
How it was run: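 Readout: yeast growth inhibition, normalised to vehicle controls, in the wt1 strain exposed to test compounds.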

[3] = NCI Yeast Anticancer Drug Screen. Data for the rad50EPP+ strain (AID 151);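 further: 0% = growth of vehicle-treated control cultures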; details: S. cerevisiae rad50 mutant strain, hits give high values
How it was run: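 Genetically defined yeast (rad50EPP+, DNA damage repair alteration) is grown with compound, and inhibition of growth is expressed relative to vehicle-treated controls.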

[4] = NCI Yeast Anticancer Drug Screen. Data for the mgt1 strain (AID 153); details: S. cerevisiae mgt1 mutant growth inhibition, hits give high values
How it was run: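 In the mgt1 strain, test compounds were added and growth inhibition was determined relative to vehicle-treated controls.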

[5] = NCI Yeast Anticancer Drug Screen. Data for the rad50 strain (AID 155);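 further: 0% = growth of vehicle-only cultures of the same strain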; details: S. cerevisiae rad50 strain growth inhibition, hits give high values
How it was run: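 Compounds were tested on a yeast strain with an engineered DNA damage repair alteration; the reported value is growth inhibition normalised to vehicle treatment.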

[6] = NCI Yeast Anticancer Drug Screen. Data for the mec2-1 strain (AID 157); details: S. cerevisiae mec2-1 strain, hits give high values
How it was run: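 Each compound was tested on mec2-1 yeast, a strain altered in DNA damage repair or cell cycle control. Growth inhibition is reported relative to vehicle.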

[7] = NCI Yeast Anticancer Drug Screen. Data for the rad14 strain (AID 159);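 further: 0% = growth of vehicle-treated control cultures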; details: S. cerevisiae rad14 strain growth inhibition, hits give high values
How it was run: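 Compound-treated yeast with a defined DNA-repair lesion; growth inhibition normalised to vehicle-treated cultures.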

[8] = NCI Yeast Anticancer Drug Screen. Data for the sgs1 mgt1 strain (AID 161);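 further: 0% = growth of cultures given vehicle only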; details: S. cerevisiae sgs1 mgt1 strain, hits give high values
How it was run: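 Read-out: growth inhibition vs vehicle controls. Cells: mutant yeast strain deficient in DNA damage repair.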

[9] = NCI Yeast Anticancer Drug Screen. Data for the CLN2oe strain (AID 163);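 further: 0% = growth of vehicle-only control cultures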; details: S. cerevisiae CLN2oe strain, hits give high values
How it was run: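 First, the altered yeast strain was treated with each compound; second, its growth was measured; finally, inhibition was derived by comparison with vehicle controls.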

[10] = NCI Yeast Anticancer Drug Screen. Data for the cln2 rad14 strain (AID 165);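 further: 0% = growth equal to vehicle treated cultures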; details: S. cerevisiae cln2 rad14 strain, hits give high values
How it was run: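 Test compounds were added to cln2 rad14 yeast cultures; inhibition of growth was then determined by comparison with vehicle treatment.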

[11] = NCI Yeast Anticancer Drug Screen. Data for the bub3 strain (AID 167); details: S. cerevisiae bub3 mutant strain, hits give high values
How it was run: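 Growth of a checkpoint-deficient yeast mutant is measured after compound exposure. Values represent inhibition relative to vehicle.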

[12] = NCI Yeast Anticancer Drug Screen. Data for the wt2 strain (AID 169);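 further: 0% = growth of vehicle-treated yeast cultures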; details: S. cerevisiae wt2 strain growth inhibition, hits give high values
How it was run: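 The panel's yeast strains carry defined changes in DNA repair or cell cycle genes. Each strain is grown with compound, and growth loss is scored relative to vehicle.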

[13] = NCI Yeast Anticancer Drug Screen. Data for the mlh1 strain (AID 171);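 further: 0% = growth of vehicle-treated control cultures of the same strain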; details: S. cerevisiae mlh1 strain growth inhibition, hits give high values
How it was run: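 Inhibition values reflect reduced yeast growth in the presence of compound, referenced to vehicle controls, using a strain chosen for its alteration in DNA repair or cell cycle control.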

[14] = NCI Yeast Anticancer Drug Screen. Data for the sgs1 strain (AID 173);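 further: 0% = growth of vehicle-only control cultures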; details: S. cerevisiae sgs1 mutant, hits give high values
How it was run: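 Vehicle-treated cultures served as reference for growth inhibition of a yeast strain altered in DNA damage repair or cell cycle control after compound exposure.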

[15] = NCI Yeast Anticancer Drug Screen. Data for the mlh1 rad18 strain (AID 175); details: S. cerevisiae mlh1 rad18 strain growth inhibition, hits give high values
How it was run: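 Inhibition values reflect reduced growth of mutant yeast versus vehicle-treated controls following compound exposure; the mutations affect DNA damage repair.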

[16] = NCI Yeast Anticancer Drug Screen. Data for the rad18 strain (AID 177); details: S. cerevisiae rad18 mutant growth inhibition, hits give high values
How it was run: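 Steps: expose repair-mutant yeast to compound; measure growth; express as inhibition relative to vehicle control.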

[17] = at 5.0 µM (retest, dose inferred, filed as 0.5)
[18] = at 50.0 µM (retest, dose inferred, filed as 5.0)

Measured: growth inhibition

CCOC(=O)[C@H]1Nc2ccccc2C2c3ccccc3CC21 (stereo partly drawn)
active: [1]; at 100.0 µM 76% | [5]; [18] 91% | [5]; at 50.0 µM 84.6% | [6]; at 50.0 µM 91.3% | [8]; [18] 83% | [8]; at 50.0 µM 91.4% | [10]; [18] 73% | [10]; at 50.0 µM 90.9% | [11]; at 33.0 µM 79% | [11]; [18] 75% | [11]; at 50.0 µM 90.5% | [11]; at 100.0 µM 81% | [13]; at 33.0 µM 70% | [14]; at 100.0 µM 72% | [15]; [18] 94% | [15]; at 50.0 µM 87.8% | [16]; at 100.0 µM 74%
inactive: [1]; at 1.2 µM -39% | [1]; at 3.7 µM -44% | [1]; at 11.0 µM -10% | [1]; at 33.0 µM 55% | [2]; at 1.2 µM -9% | [2]; at 3.7 µM -2% | [2]; at 11.0 µM 0% | [2]; at 33.0 µM 26% | [2]; at 100.0 µM 54% | [3]; at 1.2 µM 6% | [3]; at 3.7 µM 0% | [3]; at 11.0 µM 14% | [3]; at 33.0 µM 31% | [3]; at 100.0 µM 14% | [4]; at 1.2 µM -4% | [4]; at 3.7 µM 10% | [4]; at 11.0 µM 53% | [4]; at 33.0 µM 64% | [4]; at 100.0 µM 65% | [5]; at 1.2 µM -6% | [5]; at 3.7 µM -9% | [5]; [17] 15% | [5]; at 11.0 µM -4% | [5]; at 33.0 µM 27% | [5]; at 100.0 µM 55% | [6]; at 1.2 µM -23% | [6]; at 3.7 µM -12% | [6]; [17] -10% | [6]; at 11.0 µM 21% | [6]; at 33.0 µM 53% | [6]; [18] 20% | [6]; at 100.0 µM 65% | [7]; at 1.2 µM -13% | [7]; at 3.7 µM -16% | [7]; at 11.0 µM 1% | [7]; at 33.0 µM 22% | [7]; at 100.0 µM 50% | [8]; [17] 25% | [9]; at 1.2 µM 5% | [9]; at 3.7 µM -1% | [9]; at 11.0 µM 11% | [9]; at 33.0 µM 30% | [9]; at 100.0 µM 23% | [10]; [17] 13% | [11]; at 1.2 µM -4% | [11]; at 3.7 µM 11% | [11]; [17] -6% | [11]; at 11.0 µM 23% | [12]; at 1.2 µM -31% | [12]; at 3.7 µM -25% | [12]; at 11.0 µM 21% | [12]; at 33.0 µM 44% | [12]; at 100.0 µM 48% | [13]; at 1.2 µM -3% | [13]; at 3.7 µM 28% | [13]; at 11.0 µM 52% | [13]; at 100.0 µM 60% | [14]; at 1.2 µM -6% | [14]; at 3.7 µM 4% | [14]; at 11.0 µM 41% | [14]; at 33.0 µM 64% | [15]; [17] 8% | [16]; at 1.2 µM -31% | [16]; at 3.7 µM -36% | [16]; at 11.0 µM 17% | [16]; at 33.0 µM 64%
